The record followed here is the supplement of paper PMC6411743.

± gives the standard deviation of the averaged measurements. About 5,400 targets were measured; listed, in parts, are those with the largest changes and a random draw of the rest.

Compound in the assay: Nc1nc2c(ncn2[C@@H]2O[C@H](COP(=O)(O)OP(=O)(O)OP(=O)(O)O)[C@@H](O)[C@H]2O)c(=O)[nH]1 [guanosine triphosphate]
The assay is described as follows: NP40-soluble protein abundance relative to vehicle (solubility fold change) (ratio); higher = more soluble protein in presence of GTP. The method, boiled down:
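Jurkat crude lysate (Dounce-homogenised) was treated with eight concentrations from 0.1 to 10 mM for 10 min at room temperature, then 3 min at 37 °C. It was solubilised with 0.8% NP40 and benzonase (60 min, 4 °C) and ultracentrifuged, and the supernatant was TMT-labelled for LC-MS/MS. Intensities were vsn-normalised, and the value is the fold change against the NP40-processed vehicle per replicate, from three independent experiments.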

UniProt P04150, sequence (P04150 whole entry): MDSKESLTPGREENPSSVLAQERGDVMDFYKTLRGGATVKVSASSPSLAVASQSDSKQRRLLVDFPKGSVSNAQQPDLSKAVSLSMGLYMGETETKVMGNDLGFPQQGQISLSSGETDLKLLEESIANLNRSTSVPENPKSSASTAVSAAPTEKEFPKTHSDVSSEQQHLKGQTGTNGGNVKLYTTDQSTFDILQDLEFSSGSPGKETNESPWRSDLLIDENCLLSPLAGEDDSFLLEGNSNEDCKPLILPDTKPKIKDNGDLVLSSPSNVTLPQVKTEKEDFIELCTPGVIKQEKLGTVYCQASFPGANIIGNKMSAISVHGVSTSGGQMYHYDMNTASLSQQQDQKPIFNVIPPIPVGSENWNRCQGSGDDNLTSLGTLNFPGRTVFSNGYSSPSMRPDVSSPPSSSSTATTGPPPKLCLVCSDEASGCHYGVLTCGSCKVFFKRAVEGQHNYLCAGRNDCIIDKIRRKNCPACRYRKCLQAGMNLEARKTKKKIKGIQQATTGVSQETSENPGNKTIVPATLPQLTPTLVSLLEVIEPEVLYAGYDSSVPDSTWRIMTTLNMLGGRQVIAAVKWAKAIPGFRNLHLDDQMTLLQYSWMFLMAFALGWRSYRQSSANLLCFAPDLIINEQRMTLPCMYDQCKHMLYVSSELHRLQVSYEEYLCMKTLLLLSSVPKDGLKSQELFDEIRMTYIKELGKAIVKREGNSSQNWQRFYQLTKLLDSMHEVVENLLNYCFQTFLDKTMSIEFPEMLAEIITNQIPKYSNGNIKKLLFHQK
UniProt O75937, sequence (O75937 whole entry): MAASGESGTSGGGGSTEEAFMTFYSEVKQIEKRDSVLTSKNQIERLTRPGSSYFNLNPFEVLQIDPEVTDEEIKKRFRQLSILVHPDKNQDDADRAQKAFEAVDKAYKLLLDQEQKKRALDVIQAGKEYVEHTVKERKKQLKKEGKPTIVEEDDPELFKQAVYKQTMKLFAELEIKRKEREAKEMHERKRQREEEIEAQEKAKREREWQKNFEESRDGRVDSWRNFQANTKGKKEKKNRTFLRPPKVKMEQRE
UniProt P67936, sequence (P67936 whole entry, one chain of several): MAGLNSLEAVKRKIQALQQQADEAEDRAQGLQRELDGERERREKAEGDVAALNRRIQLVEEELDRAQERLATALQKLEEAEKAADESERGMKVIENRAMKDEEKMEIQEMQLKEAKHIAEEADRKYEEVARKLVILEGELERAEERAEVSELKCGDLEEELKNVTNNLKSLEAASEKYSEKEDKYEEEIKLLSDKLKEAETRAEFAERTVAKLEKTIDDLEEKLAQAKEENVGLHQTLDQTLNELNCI
UniProt O14497, sequence (O14497 whole entry): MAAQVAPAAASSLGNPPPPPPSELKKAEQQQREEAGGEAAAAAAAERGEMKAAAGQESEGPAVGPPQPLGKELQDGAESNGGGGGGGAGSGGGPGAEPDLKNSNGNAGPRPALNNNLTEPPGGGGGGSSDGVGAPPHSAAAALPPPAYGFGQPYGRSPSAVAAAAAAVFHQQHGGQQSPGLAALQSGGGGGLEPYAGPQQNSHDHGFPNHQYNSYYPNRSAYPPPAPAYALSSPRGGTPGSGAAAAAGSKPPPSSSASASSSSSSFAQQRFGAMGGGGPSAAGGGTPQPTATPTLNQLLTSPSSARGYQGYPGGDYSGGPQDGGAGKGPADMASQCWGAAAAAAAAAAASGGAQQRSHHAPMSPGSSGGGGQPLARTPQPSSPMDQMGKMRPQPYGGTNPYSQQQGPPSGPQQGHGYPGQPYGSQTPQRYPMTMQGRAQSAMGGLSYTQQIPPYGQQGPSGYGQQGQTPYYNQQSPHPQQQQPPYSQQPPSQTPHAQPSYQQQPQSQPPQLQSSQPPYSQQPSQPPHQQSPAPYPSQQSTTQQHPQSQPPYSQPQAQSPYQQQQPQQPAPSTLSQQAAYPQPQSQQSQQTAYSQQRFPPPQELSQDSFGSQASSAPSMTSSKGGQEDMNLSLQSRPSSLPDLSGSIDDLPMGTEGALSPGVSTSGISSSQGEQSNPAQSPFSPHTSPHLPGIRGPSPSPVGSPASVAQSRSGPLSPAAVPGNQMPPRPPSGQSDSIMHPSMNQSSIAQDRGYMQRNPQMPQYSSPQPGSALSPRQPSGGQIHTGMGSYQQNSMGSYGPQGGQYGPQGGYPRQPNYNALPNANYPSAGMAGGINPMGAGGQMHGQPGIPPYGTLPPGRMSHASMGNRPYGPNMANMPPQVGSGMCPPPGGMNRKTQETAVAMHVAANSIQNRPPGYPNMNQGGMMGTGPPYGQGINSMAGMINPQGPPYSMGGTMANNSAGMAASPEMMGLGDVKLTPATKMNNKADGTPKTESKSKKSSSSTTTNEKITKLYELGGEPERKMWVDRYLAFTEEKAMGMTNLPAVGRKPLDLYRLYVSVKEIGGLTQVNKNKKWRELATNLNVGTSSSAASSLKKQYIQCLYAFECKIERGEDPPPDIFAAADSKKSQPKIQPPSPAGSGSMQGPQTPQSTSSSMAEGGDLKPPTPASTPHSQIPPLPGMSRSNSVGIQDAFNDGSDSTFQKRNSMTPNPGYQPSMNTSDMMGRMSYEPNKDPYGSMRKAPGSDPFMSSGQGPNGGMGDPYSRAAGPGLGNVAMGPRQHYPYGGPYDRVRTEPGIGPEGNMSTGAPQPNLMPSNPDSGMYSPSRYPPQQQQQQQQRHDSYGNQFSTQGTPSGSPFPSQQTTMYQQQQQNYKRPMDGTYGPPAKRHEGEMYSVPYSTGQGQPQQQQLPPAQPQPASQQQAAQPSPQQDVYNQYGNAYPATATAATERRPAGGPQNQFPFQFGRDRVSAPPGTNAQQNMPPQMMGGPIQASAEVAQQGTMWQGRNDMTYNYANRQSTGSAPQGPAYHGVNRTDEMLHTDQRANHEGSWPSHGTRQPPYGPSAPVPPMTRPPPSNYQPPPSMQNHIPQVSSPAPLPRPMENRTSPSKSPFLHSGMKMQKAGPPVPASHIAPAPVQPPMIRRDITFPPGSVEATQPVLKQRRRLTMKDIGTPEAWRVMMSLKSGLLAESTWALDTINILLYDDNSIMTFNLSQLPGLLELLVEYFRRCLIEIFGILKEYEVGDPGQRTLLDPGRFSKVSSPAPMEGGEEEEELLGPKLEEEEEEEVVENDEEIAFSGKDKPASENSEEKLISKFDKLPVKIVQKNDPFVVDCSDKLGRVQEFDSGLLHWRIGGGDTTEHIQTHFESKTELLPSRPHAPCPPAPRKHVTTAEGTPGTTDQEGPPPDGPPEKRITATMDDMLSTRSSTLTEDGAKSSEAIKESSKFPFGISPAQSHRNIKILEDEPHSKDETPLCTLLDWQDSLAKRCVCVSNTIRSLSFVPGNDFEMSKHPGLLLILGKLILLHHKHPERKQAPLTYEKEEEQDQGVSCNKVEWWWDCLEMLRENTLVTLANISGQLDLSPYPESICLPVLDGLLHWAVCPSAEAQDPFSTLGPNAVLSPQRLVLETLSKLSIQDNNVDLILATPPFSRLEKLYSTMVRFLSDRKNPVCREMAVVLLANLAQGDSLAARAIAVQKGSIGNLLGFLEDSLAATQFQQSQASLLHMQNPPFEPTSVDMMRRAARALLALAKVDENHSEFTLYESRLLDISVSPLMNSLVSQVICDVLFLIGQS
UniProt Q9BRQ6, sequence (Q9BRQ6 whole entry, one chain of several): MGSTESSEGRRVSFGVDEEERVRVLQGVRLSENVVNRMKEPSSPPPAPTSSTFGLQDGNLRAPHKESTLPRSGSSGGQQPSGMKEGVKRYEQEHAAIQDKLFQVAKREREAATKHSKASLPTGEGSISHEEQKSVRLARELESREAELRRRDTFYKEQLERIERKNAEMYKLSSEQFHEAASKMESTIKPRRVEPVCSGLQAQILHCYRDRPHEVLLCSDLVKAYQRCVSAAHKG
UniProt P38159, sequence (P38159 whole entry): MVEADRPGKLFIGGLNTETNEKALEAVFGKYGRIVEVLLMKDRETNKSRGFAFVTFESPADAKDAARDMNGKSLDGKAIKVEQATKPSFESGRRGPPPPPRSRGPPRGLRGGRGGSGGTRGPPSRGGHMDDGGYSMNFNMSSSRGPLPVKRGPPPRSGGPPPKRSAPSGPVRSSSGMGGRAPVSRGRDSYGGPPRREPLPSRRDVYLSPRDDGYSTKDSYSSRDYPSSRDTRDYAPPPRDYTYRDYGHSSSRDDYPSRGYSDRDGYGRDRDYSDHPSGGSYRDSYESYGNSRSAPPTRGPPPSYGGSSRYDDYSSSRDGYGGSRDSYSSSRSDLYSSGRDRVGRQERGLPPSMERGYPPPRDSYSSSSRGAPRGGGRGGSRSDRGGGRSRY
UniProt O60870, sequence (O60870 whole entry): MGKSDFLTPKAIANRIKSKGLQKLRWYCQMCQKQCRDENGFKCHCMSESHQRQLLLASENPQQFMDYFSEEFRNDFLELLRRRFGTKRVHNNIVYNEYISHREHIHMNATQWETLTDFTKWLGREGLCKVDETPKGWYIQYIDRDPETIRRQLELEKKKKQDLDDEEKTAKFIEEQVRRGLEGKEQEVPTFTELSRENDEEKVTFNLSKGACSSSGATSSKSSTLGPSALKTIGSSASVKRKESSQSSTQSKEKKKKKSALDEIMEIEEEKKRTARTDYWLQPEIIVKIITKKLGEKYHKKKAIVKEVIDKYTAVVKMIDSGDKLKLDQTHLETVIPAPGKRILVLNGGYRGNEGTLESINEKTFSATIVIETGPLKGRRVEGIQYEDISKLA
UniProt O75822, sequence (O75822 whole entry): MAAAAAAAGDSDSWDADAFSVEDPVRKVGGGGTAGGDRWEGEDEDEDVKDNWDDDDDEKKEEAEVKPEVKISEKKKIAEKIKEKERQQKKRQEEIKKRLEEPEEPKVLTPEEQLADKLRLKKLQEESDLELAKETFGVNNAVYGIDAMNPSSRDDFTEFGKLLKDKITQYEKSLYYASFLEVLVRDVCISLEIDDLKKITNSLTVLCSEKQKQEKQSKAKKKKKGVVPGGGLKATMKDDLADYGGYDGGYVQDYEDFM

Take UniProt P09564: the NP40-soluble protein abundance is, setting by setting: (concentration: 0.1mM) 1.03 ± 0.2; (concentration: 0.5mM) 0.908 ± 0.048; (concentration: 1mM) 1.09 ± 0.19; (concentration: 2mM) 0.942 ± 0.15; (concentration: 4mM) 1.02 ± 0.13; (concentration: 6mM) 0.977 ± 0.15. Moreover, the NP40-soluble protein abundance by setting is: (concentration: 8mM) 1 ± 0.17; (concentration: 10mM) 0.932 ± 0.14.
Regarding J3QTA6|Q9BRQ6 (UniProt Q9BRQ6), the NP40-soluble protein abundance is, setting by setting: (concentration: 0.1mM) 1 ± 0.084; (concentration: 0.5mM) 1.01 ± 0.083; (concentration: 1mM) 1.12 ± 0.14; (concentration: 2mM) 1.15 ± 0.054; (concentration: 4mM) 1.15 ± 0.09; (concentration: 6mM) 1.16 ± 0.062. Besides, the NP40-soluble protein abundance by setting is: (concentration: 8mM) 1.22 ± 0.12; (concentration: 10mM) 1.26 ± 0.21.
Consider KIN (UniProt O60870), for which the NP40-soluble protein abundance (concentration: 0.1mM) was 0.9988 ± 0.0042; the NP40-soluble protein abundance (concentration: 0.5mM) is 0.993 ± 0.013; the NP40-soluble protein abundance (concentration: 1mM) came to 0.9497 ± 0.0058; the NP40-soluble protein abundance (concentration: 2mM) stood at 0.929 ± 0.029; the NP40-soluble protein abundance (concentration: 4mM) stood at 0.916 ± 0.021; the NP40-soluble protein abundance (concentration: 6mM) stood at 0.908 ± 0.024. In addition, the NP40-soluble protein abundance (concentration: 8mM) came out at 0.9015 ± 0.007 and the NP40-soluble protein abundance (concentration: 10mM) turned out to be 0.885 ± 0.053.
With J3QQJ5|Q9Y2L5 (UniProt Q9Y2L5), the NP40-soluble protein abundance is, setting by setting: (concentration: 0.1mM) 1.09 ± 0.062; (concentration: 0.5mM) 1.1 ± 0.12; (concentration: 1mM) 1.05 ± 0.091; (concentration: 2mM) 1.03 ± 0.11; (concentration: 4mM) 1 ± 0.14; (concentration: 6mM) 0.989 ± 0.13. For the same target, the NP40-soluble protein abundance is, setting by setting: (concentration: 8mM) 1.01 ± 0.12; (concentration: 10mM) 0.981 ± 0.13.
In the case of HMGN2 (UniProt P05204), the NP40-soluble protein abundance was 0.992 ± 0.2 (concentration: 0.1mM); 1 ± 0.14 (concentration: 0.5mM); 1.31 ± 0.23 (concentration: 1mM); 1.46 ± 0.35 (concentration: 2mM); 1.5 ± 0.11 (concentration: 4mM); 1.89 ± 0.35 (concentration: 6mM). Moreover, the NP40-soluble protein abundance (concentration: 8mM) was found to be 1.7 ± 0.41 and the NP40-soluble protein abundance (concentration: 10mM) stood at 2.68 ± 0.3.
Take IGFBP2 (UniProt P18065): the NP40-soluble protein abundance worked out at 0.9 ± 0.042 (concentration: 0.1mM); 0.884 ± 0.053 (concentration: 0.5mM); 0.983 ± 0.035 (concentration: 1mM); 0.997 ± 0.043 (concentration: 2mM); 0.995 ± 0.028 (concentration: 4mM); 0.934 ± 0.062 (concentration: 6mM). Also, the NP40-soluble protein abundance is, setting by setting: (concentration: 8mM) 1.02 ± 0.054; (concentration: 10mM) 1.05 ± 0.087.
Turning to “UniProt P04150|P04150-10|P04150-2|P04150-3|P04150-5|P04150-6|P04150-7|P04150-8|P04150-9|P04150-11|P04150-12|P04150-13”, the NP40-soluble protein abundance (concentration: 0.1mM) amounted to 0.899 ± 0.13; the NP40-soluble protein abundance (concentration: 0.5mM) turned out to be 0.946 ± 0.032; the NP40-soluble protein abundance (concentration: 1mM) amounted to 1.14 ± 0.072; the NP40-soluble protein abundance (concentration: 2mM) worked out at 1.07 ± 0.029; the NP40-soluble protein abundance (concentration: 4mM) is 1.01 ± 0.043; the NP40-soluble protein abundance (concentration: 6mM) was determined as 0.999 ± 0.055. Also, the NP40-soluble protein abundance runs as follows: (concentration: 8mM) 1.02 ± 0.046; (concentration: 10mM) 1.05 ± 0.069.
Take ARID1A (UniProt O14497): the NP40-soluble protein abundance is, setting by setting: (concentration: 0.1mM) 0.993 ± 0.031; (concentration: 0.5mM) 1.06 ± 0.016; (concentration: 1mM) 1.08 ± 0.055; (concentration: 2mM) 1.08 ± 0.084; (concentration: 4mM) 1.1 ± 0.1; (concentration: 6mM) 1.12 ± 0.12. Also, the NP40-soluble protein abundance (concentration: 8mM) stood at 1.16 ± 0.17 and the NP40-soluble protein abundance (concentration: 10mM) was 1.13 ± 0.17.
Turning to UniProt P48634|P48634-2|P48634-3, the NP40-soluble protein abundance came to 1.07 ± 0.034 (concentration: 0.1mM); 1.06 ± 0.0091 (concentration: 0.5mM); 1.19 ± 0.1 (concentration: 1mM); 1.27 ± 0.03 (concentration: 2mM); 1.42 ± 0.062 (concentration: 4mM); 1.52 ± 0.096 (concentration: 6mM). Besides, the NP40-soluble protein abundance (concentration: 8mM) is 1.7 ± 0.19 and the NP40-soluble protein abundance (concentration: 10mM) came to 1.84 ± 0.28.
With DNAJC8 (UniProt O75937), the NP40-soluble protein abundance was 0.838 ± 0.14 (concentration: 0.1mM); 0.801 ± 0.056 (concentration: 0.5mM); 1.1 ± 0.17 (concentration: 1mM); 1.09 ± 0.056 (concentration: 2mM); 1.08 ± 0.14 (concentration: 4mM); 1.14 ± 0.12 (concentration: 6mM). For the same target, the NP40-soluble protein abundance runs as follows: (concentration: 8mM) 1.05 ± 0.21; (concentration: 10mM) 1.3 ± 0.25.
Regarding UniProt O75822|O75822-2, the NP40-soluble protein abundance came out at 0.856 ± 0.038 (concentration: 0.1mM); 0.825 ± 0.074 (concentration: 0.5mM); 0.908 ± 0.09 (concentration: 1mM); 0.954 ± 0.098 (concentration: 2mM); 1.07 ± 0.17 (concentration: 4mM); 1.32 ± 0.22 (concentration: 6mM). Besides, the NP40-soluble protein abundance by setting is: (concentration: 8mM) 1.4 ± 0.3; (concentration: 10mM) 1.77 ± 0.39.
Take AKR1A1 (UniProt P14550): the NP40-soluble protein abundance came to 0.93 ± 0.035 (concentration: 0.1mM); 0.912 ± 0.034 (concentration: 0.5mM); 0.888 ± 0.04 (concentration: 1mM); 0.876 ± 0.037 (concentration: 2mM); 0.873 ± 0.047 (concentration: 4mM); 0.849 ± 0.04 (concentration: 6mM). For the same target, the NP40-soluble protein abundance (concentration: 8mM) was found to be 0.831 ± 0.088 and the NP40-soluble protein abundance (concentration: 10mM) stood at 0.825 ± 0.08.
Take K7EQW8|P67936|K7ERG3 (UniProt P67936): the NP40-soluble protein abundance is, setting by setting: (concentration: 0.1mM) 0.803 ± 0.15; (concentration: 0.5mM) 0.716 ± 0.089; (concentration: 1mM) 1.39 ± 0.5; (concentration: 2mM) 1.19 ± 0.29; (concentration: 4mM) 1.27 ± 0.27; (concentration: 6mM) 1.27 ± 0.21. For the same target, the NP40-soluble protein abundance (concentration: 8mM) was determined as 1.15 ± 0.34 and the NP40-soluble protein abundance (concentration: 10mM) came out at 1.83 ± 0.49.
Consider UniProt O96028|O96028-3|O96028-5, for which the NP40-soluble protein abundance reads like this: (concentration: 0.1mM) 1.04 ± 0.032; (concentration: 0.5mM) 1.06 ± 0.049; (concentration: 1mM) 1.19 ± 0.027; (concentration: 2mM) 1.26 ± 0.027; (concentration: 4mM) 1.44 ± 0.053; (concentration: 6mM) 1.49 ± 0.047. Also, the NP40-soluble protein abundance (concentration: 8mM) was determined as 1.59 ± 0.067 and the NP40-soluble protein abundance (concentration: 10mM) was 1.69 ± 0.062.
Consider UniProt P38159|P38159-2, for which the NP40-soluble protein abundance (concentration: 0.1mM) is 1.02 ± 0.048; the NP40-soluble protein abundance (concentration: 0.5mM) is 1.02 ± 0.027; the NP40-soluble protein abundance (concentration: 1mM) stood at 1.18 ± 0.036; the NP40-soluble protein abundance (concentration: 2mM) stood at 1.29 ± 0.043; the NP40-soluble protein abundance (concentration: 4mM) amounted to 1.47 ± 0.052; the NP40-soluble protein abundance (concentration: 6mM) is 1.65 ± 0.1. Further, the NP40-soluble protein abundance stood at 1.8 ± 0.15 (concentration: 8mM) and 2.04 ± 0.32 (concentration: 10mM).
